This is an account of results in PubChem BioAssay AID1063 (University of Pittsburgh Molecular Library Screening Center, 2008).

Each structure is given as a SMILES string. About 18,000 (9%) of roughly 200,000 compounds were called active. No stated cut-off is given here; in the data, active means inhibition above about 50%; inactive means the rest. The list comes from a sample in which actives are over-represented; it also holds similar structures and randomly drawn compounds.

The experiment can be described thus: antileishmanial activity against promastigotes – primary screen (AID 1063).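 Further: promastigotes grown with compound for 44 hours at 28 °C.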 As to conditions: Leishmania major promastigotes, resazurin fluorescence viability; at 10 µM; hits give high values. For orientation: The colour change of resazurin is a common sign of viable cells or microbes.
For `COc1cccc(CNC(=O)CCC2CCCN(Cc3ccc(OC(F)F)cc3)C2)c1` (configuration not stated), the inhibition (as a rule, the change of the read-out against control, counted positive when it falls) was 98.5% (active).
On to `CCOC(=O)CN1CCC(c2ccccc2)CC1`, for which the inhibition was -3.4% (inactive).
As to `CCCCn1c(=O)c(C(C)=O)c(O)c2ccccc21`, the inhibition was -2.04% (inactive).
For the compound `COC(=O)CCNc1ccc2c(c1)OCCO2`, the inhibition was -0.44% (inactive).
The result for `COC(=O)c1nc(NC(=O)c2ccc(C(C)(C)C)cc2)n[nH]1` reads -4.46% (inactive); that for `COc1ccc(-c2onc(C)c2-c2ccc3c(c2)OCCO3)c(O)c1`, 72.5% (active).
The same measure for `Cn1c(-c2sccc2OCc2cccc(C(F)(F)F)c2)n[nH]c1=S`: 14.1% (inactive).
The result for `CCOc1ccc(-c2nnc(-c3ccco3)o2)cc1` reads 2.35% (inactive); that for `O=C(COc1ccccc1F)NC1CC1`, -1.88% (inactive).
As for `CCN(C(=O)CN1CCN(Cc2ccccc2)CC1)c1c(N)n(Cc2ccccc2)c(=O)[nH]c1=O`, the inhibition was -0.59% (inactive).
The result for `CS(=O)(=O)N(CC(=O)NCc1ccco1)c1ccc2c(c1)OCO2` reads 7.89% (inactive); that for `COc1ccc(CN(C(=O)c2cccs2)c2nccs2)cc1OC`, 0.69% (inactive); that for `Cc1noc(/C=C/c2ccco2)c1S(=O)(=O)N1CCC(C(=O)Nc2ccc(Cl)cn2)CC1`, 74.5% (active).
As to `COc1ccc(-c2ccc(CNCCCN3CCOCC3)o2)cc1Cl`, the inhibition is 40% (inactive).
Regarding `Cc1[nH]n(-c2cccc(Cl)c2)c(=O)c1/C=N/n1c(C)nc2ccccc2c1=O`, the inhibition was -15.8% (inactive).
The same measure for `S=C(NCc1ccc(Cl)cc1)NC1CCCCC1`: 57.3% (active); for `CN(C)CCCN1C(=O)CSC1c1ccc([N+](=O)[O-])cc1` (configuration not stated): 46.8% (inactive).
The result for `COc1cc(NC(=O)CSc2nnc3ccc(-c4ccncc4)nn23)cc(OC)c1` reads -2.79% (inactive); that for `COCCn1nnnc1C(c1cc2ccc(OC)cc2[nH]c1=O)N1CCc2ccccc2C1` (configuration not stated), 5.04% (inactive); that for `CCC1CCCCN1C(=O)CSc1nc(C)cc(C)n1` (configuration not stated), 11.3% (inactive).
As to `CO/N=C/c1cn(-c2ccc(Cl)cc2)nn1`, the inhibition is -1.77% (inactive).
As to `CC(=O)Nc1ccc(Nc2c3ccccc3nc3ccccc23)cc1`, the inhibition was 101% (active).
The result for `CSc1ccccc1NC(=O)CN(C)CC(=O)Nc1cccc(Br)c1` reads 18.6% (inactive); that for `COc1ccc(C(=O)Nc2ncc3c(n2)-c2ccccc2CC3)cc1`, 33.3% (inactive); that for `COc1cc(S(=O)(=O)N(Cc2cccs2)C2CC2)ccc1-n1cnnn1`, 99.8% (active).
As for `O=C(COc1ccc2ccccc2c1)N1CCN(C(=O)c2cccs2)CC1`, the inhibition was -4.2% (inactive).
The result for `Cc1ccccc1OCc1nnc(SCC(=O)N2c3ccccc3Sc3ccc(Cl)cc32)o1` reads 11.3% (inactive).
`CCOC(=O)c1ccc[n+](CC(=O)Nc2ccccc2OC(F)F)c1`: the inhibition is 1.13% (inactive).
With `O=C1CCN(C(=S)NCCc2ccccc2)CC1`, the inhibition is -11.3% (inactive).
`COc1cccc(NCCC(=O)c2cccc([N+](=O)[O-])c2)c1`: the inhibition is 85% (active).
The same measure for `CC(OC(=O)CN1C(=O)C2CCCCC2C1=O)C(=O)Nc1ncc(Cl)cc1Cl` (configuration not stated): -6.88% (inactive).
For the compound `O=S(=O)(NC1CC1)c1ccc2c3c(cccc13)CC2`, the inhibition is 3.72% (inactive).
The same measure for `O=C(CC1CCCCC1)NCc1ccc(F)cc1`: -12.7% (inactive); for `CC(C)Oc1ccc(CCc2nnc(SCC(=O)O)n2-c2ccccc2)cc1`: -8.77% (inactive); for `COc1ccccc1N(CC(=O)Nc1ccc(C(F)(F)F)cc1)S(C)(=O)=O`: 1.92% (inactive).
The result for `O=C(Nc1ccc(Sc2ccc(Br)cc2)cc1)c1ccco1` reads -2.45% (inactive).
The same measure for `COc1ccccc1CNC(=O)COc1ccc(C)nc1[N+](=O)[O-]`: 0.88% (inactive); for `O=C(Nc1cccc(Cl)c1N1CCOCC1)c1ccc2c(c1)OCCO2`: 11.1% (inactive); for `Cn1c(-c2ccccc2)c[n+]2c1CCCCC2`: 0.17% (inactive).
As for `CC(NC(=S)Nc1ccc(S(N)(=O)=O)cc1)c1ccc2c(c1)OCO2` (configuration not stated), the inhibition was 70% (active).
The same measure for `COc1ccc2nc(Nc3nc4ccc(NC(C)=O)cc4s3)sc2c1`: 6.91% (inactive); for `COc1ccccc1-c1nnc(NC(=O)c2cccc(N3C(=O)CCC3=O)c2)o1`: -4.87% (inactive).
As for `O=C(/C(=C/c1cccc(Cl)c1)c1nc2ccccc2[nH]1)c1ccccc1`, the inhibition was 101% (active).
The same measure for `CN(C)CCCn1c(SCCN2C(=O)c3ccccc3C2=O)nc2ccccc2c1=O`: -2.2% (inactive); for `Cc1ccc(Nc2nc(CSc3nnnn3-c3ccccc3)cc(=O)[nH]2)cc1`: 97.7% (active); for `N=c1c2c(-c3ccccc3)c(-c3ccccc3)oc2ncn1Cc1ccco1`: 33.3% (inactive).
With `CC/C(=N\NC(=S)NC(C)C)c1ccc(OC(F)F)cc1`, the inhibition is 16.9% (inactive).
As to `COc1ccc(C2CC(c3cccs3)=NN2c2ccc(F)cc2)cc1OC` (configuration not stated), the inhibition is 15.6% (inactive).
The result for `O=C(Cc1cccs1)Nc1nnc(C2CC2)s1` reads -7.6% (inactive).
For the compound `Cc1cc(C2=NNC(=Nc3ccc(S(=O)(=O)N4CCOCC4)cc3)SC2)c(C)n1CC1CCCO1` (configuration not stated), the inhibition is -7.5% (inactive).
Turning to `CCOCCCNCc1ccc(OCc2ccc(F)cc2)c(OC)c1`, the inhibition is 97.1% (active).
Consider `O=C1CCCCC(=O)c2ccccc2N1`, for which the inhibition is 0.26% (inactive).
The result for `COc1cccc(CNC(=O)c2n[nH]c3ccccc23)c1` reads 6.49% (inactive).
The same measure for `Nc1ncnc(Nc2cccc(Cl)c2Cl)n1`: -0.16% (inactive); for `NC(=O)c1ccc(CN2CCC(Cc3ccccc3)CC2)cc1`: 86.9% (active); for `COc1ccc(Br)cc1/C=N/Nc1ccc(Cl)c(C(=O)O)c1`: -11.3% (inactive).
`Cc1ccc(C(=O)NNC(=O)c2cccs2)cc1`: the inhibition was 5.96% (inactive).
The result for `Cc1cc(C)c(OCCN2CC(C)OC(C)C2)c(Br)c1` (configuration not stated) reads 88.1% (active); that for `CCCCOc1ccc(N(CC(=O)NC(C)C)C(=O)CCC(=O)Nc2ccccn2)cc1`, 0.57% (inactive).
The same measure for `Cn1c(=O)c2c(nc(CN3CCOCC3)n2Cc2ccccc2)n(C)c1=O`: -4.56% (inactive); for `c1ccc(C2CCC(N3CCC(N4CCCCC4)CC3)CC2)cc1` (configuration not stated): 92.2% (active).
The result for `O=C(Nc1ccccc1C(=O)O)c1cc(S(=O)(=O)N2CCCCC2)cs1` reads -7.25% (inactive).
